Test results from the supplement of paper PMC10849652.
The full data set covers some 8,800 targets. This sample favours those with a hit. About 0.5% of all pairs of compound and target were hits.

What was measured:
Assay in all cases: log2 fold change, soluble protein after heating vs DMSO (PISA); higher = thermal stabilisation; K562 lysate, 10 uM; active = over 0.2 and 3.5 SD of the protein, either way, in both replicates (recomputed)
alvocidib = compound: CN1CC[C@H](c2c(O)cc(O)c3c(=O)cc(-c4ccccc4Cl)oc23)[C@H](O)C1 [alvocidib]
Procedure, shortened: (§1)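 Quantification was by TMTpro 16plex LC-MS/MS with equalised channel sums, applied to the supernatant after 21,000xg for 90 min. Samples were crude K562 extract at 1 mg/mL protein in PBS pH 7.4 with 1 mM MgCl2, treated with 10 μM compound for 30 min, heated for 3 min across 48°C-58°C, pooled and brought to 0.5% NP-40 at 4°C. Values are log-two fold changes in thermal stability relative to solvent controls, from duplicates.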

Tubastatin A = compound: CN1CCc2c(c3ccccc3n2Cc2ccc(C(=O)NO)cc2)C1 [Tubastatin A]
Procedure, shortened: as §1

[1] = compound: CNC(=O)C1=CC=CC=C1NC2=NC(=NC=C2Cl)NC3=C(C=C(C=C3)N4CCOCC4)OC
Procedure, shortened: as §1

defactinib = compound: CNC(=O)c1ccc(Nc2ncc(C(F)(F)F)c(NCc3nccnc3N(C)S(C)(=O)=O)n2)cc1 [defactinib]
Procedure, shortened: as §1

[2] = compound: CNc1nc(-c2ccc3c(N)n[nH]c3c2)cc(N2C[C@@H](C(=O)NC3CCCCC3)CC[C@H]2C)n1
Procedure, shortened: as §1

encorafenib = compound: COC(=O)N[C@@H](C)CNc1nccc(-c2cn(C(C)C)nc2-c2cc(Cl)cc(NS(C)(=O)=O)c2F)n1 [encorafenib]
Procedure, shortened: as §1

[3] = compound: COC(=O)[C@H](CCSC)NC(=O)C1=C(C=C(C=C1)NC[C@H](CS)N)C2=CC=CC=C2
Procedure, shortened: as §1

alisertib = compound: COc1cc(Nc2ncc3c(n2)-c2ccc(Cl)cc2C(c2c(F)cccc2OC)=NC3)ccc1C(=O)O [alisertib]
Procedure, shortened: as §1

[4] = compound: COc1cc2nc(-c3cc(F)ccc3O)nc(N[C@@H]3CNC[C@H]3C(C)(C)O)c2cc1OC
Procedure, shortened: as §1

gefitinib = compound: COc1cc2ncnc(Nc3ccc(F)c(Cl)c3)c2cc1OCCCN1CCOCC1 [gefitinib]
Procedure, shortened: as §1

Measured: log2 fold change

TTMP isoform 3 (UniProt Q5BVD1)
Sequence of UniProt Q5BVD1 (Q5BVD1 whole entry, looked up): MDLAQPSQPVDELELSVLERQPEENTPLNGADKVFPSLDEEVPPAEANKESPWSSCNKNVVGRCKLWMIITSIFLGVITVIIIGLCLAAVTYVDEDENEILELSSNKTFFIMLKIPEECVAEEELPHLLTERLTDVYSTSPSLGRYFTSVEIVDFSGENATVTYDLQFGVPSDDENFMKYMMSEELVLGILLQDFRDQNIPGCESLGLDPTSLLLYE
inactive: alvocidib -0.347 | Tubastatin A 0.24 | [1] -0.105 | defactinib -0.088 | [2] 0.36 | encorafenib -0.06 | [3] 0.06 | alisertib 0.119 | [4] 0.129 | gefitinib 0.02

TK1 (UniProt P04183)
Sequence of UniProt P04183 (P04183 whole entry, looked up): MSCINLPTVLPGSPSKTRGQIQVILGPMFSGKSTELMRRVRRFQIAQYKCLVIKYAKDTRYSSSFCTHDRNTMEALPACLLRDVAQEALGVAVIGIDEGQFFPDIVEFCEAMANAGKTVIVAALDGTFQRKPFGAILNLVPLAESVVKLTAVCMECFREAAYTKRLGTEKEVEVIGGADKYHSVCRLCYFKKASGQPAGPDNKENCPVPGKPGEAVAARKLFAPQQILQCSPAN
inactive: alvocidib -0.051 | Tubastatin A 0.004 | [1] 0.006 | defactinib -0.011 | [2] 0.032 | encorafenib -0.018 | [3] -0.025 | alisertib -0.002 | [4] 0.017 | gefitinib 0.013

TOR3A (UniProt Q9H497)
inactive: alvocidib 0.01 | Tubastatin A -0.016 | [1] 0.004 | defactinib 0.01 | [2] 0.019 | encorafenib 0.006 | [3] -0.006 | alisertib 0.032 | [4] -0.367 | gefitinib 0.018

TUBB (UniProt P07437)
inactive: alvocidib 0.01 | Tubastatin A -0.035 | [1] -0.001 | defactinib 0.007 | [2] 0.007 | encorafenib -0.013 | [3] 0.081 | alisertib 0.014 | [4] -0.012 | gefitinib -0.031

TCF12 isoform 3 (UniProt Q99081)
inactive: alvocidib -0.045 | Tubastatin A -0.129 | [1] 0.009 | defactinib -0.007 | [2] -0.013 | encorafenib 0.039 | [3] -0.043 | alisertib 0.004 | [4] -0.025 | gefitinib 0.028

TFIP11 (UniProt Q9UBB9)
active: [3] 0.381
inactive: alvocidib -0.013 | Tubastatin A -0.135 | [1] 0.024 | defactinib 0.061 | [2] -0.023 | encorafenib 0.042 | alisertib 0.062 | [4] 0.013 | gefitinib -0.041

TSPAN13 (UniProt O95857)
Sequence of UniProt O95857 (O95857 whole entry, looked up): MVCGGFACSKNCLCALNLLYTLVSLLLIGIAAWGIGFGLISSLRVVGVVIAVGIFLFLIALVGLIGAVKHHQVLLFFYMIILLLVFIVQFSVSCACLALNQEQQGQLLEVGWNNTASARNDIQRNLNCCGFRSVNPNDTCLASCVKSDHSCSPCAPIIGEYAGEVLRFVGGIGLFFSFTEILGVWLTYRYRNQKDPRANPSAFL
inactive: alvocidib -0.26 | Tubastatin A 0.046 | [1] -0.042 | defactinib 0.017 | [2] 0.299 | encorafenib -0.007 | [3] 0.049 | alisertib 0.003 | [4] 0.043 | gefitinib -0.003

TP53RK (UniProt Q96S44)
inactive: alvocidib -0.012 | Tubastatin A 0.054 | [1] -0.037 | defactinib 0.019 | [2] -0.026 | encorafenib 0.028 | [3] 0.025 | alisertib 0.001 | [4] 0.002 | gefitinib -0.042

TRIM65 (UniProt Q6PJ69)
inactive: alvocidib -0.11 | Tubastatin A 0.025 | [1] -0.044 | defactinib 0.024 | [2] -0.014 | encorafenib -0.002 | [3] 0.089 | alisertib -0.02 | [4] 0.023 | gefitinib 0.003

TCF3 (UniProt P15923)
inactive: alvocidib -0.039 | Tubastatin A -0.066 | [1] 0.034 | defactinib 0.089 | [2] 0.19 | encorafenib 0.135 | [3] -0.051 | alisertib 0.047 | [4] 0.027 | gefitinib 0.023

TCAF2 (UniProt A6NFQ2)
inactive: alvocidib -0.016 | Tubastatin A -0.183 | [1] -0.026 | defactinib 0.067 | [2] -0.026 | encorafenib 0.006 | [3] 0.044 | alisertib 0.03 | [4] -0.067 | gefitinib -0.042

TOX4 (UniProt O94842)
inactive: alvocidib -0.16 | Tubastatin A -0.006 | [1] 0.027 | defactinib 0.025 | [2] -0.022 | encorafenib -0.011 | [3] -0.082 | alisertib 0.028 | [4] -0.013 | gefitinib -0.016

TTC27 (UniProt Q6P3X3)
inactive: alvocidib 0.012 | Tubastatin A -0.148 | [1] -0.049 | defactinib 0.023 | [2] -0.007 | encorafenib 0.028 | [3] 0.057 | alisertib 0.027 | [4] 0.012 | gefitinib 0.02

TBL2 (UniProt Q9Y4P3)
Sequence of UniProt Q9Y4P3 (Q9Y4P3 whole entry, looked up): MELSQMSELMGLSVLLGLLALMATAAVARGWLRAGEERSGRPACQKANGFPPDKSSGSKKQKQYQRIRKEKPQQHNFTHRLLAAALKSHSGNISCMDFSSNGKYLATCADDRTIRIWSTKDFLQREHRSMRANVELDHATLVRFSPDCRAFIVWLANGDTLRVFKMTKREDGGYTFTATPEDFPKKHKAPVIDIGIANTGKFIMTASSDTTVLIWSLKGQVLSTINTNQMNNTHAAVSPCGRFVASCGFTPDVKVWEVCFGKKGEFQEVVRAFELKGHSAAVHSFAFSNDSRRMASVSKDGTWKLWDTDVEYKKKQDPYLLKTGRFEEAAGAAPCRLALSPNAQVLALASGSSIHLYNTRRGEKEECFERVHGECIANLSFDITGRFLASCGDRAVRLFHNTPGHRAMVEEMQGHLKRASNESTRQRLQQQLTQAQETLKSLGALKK
inactive: alvocidib 0.018 | Tubastatin A -0.007 | [1] 0.023 | defactinib 0.039 | [2] -0.003 | encorafenib 0.057 | [3] -0.036 | alisertib 0.008 | [4] 0.055 | gefitinib -0.018

TMEM263 (UniProt Q8WUH6)
inactive: alvocidib 0.013 | Tubastatin A 0.266 | [1] 0.116 | defactinib 0.213 | [2] -0.013 | encorafenib 0.285 | [3] 0.154 | alisertib 0.202 | [4] 0.398 | gefitinib 0.222

THADA (UniProt Q6YHU6)
Sequence of UniProt Q6YHU6 (Q6YHU6 whole entry, looked up): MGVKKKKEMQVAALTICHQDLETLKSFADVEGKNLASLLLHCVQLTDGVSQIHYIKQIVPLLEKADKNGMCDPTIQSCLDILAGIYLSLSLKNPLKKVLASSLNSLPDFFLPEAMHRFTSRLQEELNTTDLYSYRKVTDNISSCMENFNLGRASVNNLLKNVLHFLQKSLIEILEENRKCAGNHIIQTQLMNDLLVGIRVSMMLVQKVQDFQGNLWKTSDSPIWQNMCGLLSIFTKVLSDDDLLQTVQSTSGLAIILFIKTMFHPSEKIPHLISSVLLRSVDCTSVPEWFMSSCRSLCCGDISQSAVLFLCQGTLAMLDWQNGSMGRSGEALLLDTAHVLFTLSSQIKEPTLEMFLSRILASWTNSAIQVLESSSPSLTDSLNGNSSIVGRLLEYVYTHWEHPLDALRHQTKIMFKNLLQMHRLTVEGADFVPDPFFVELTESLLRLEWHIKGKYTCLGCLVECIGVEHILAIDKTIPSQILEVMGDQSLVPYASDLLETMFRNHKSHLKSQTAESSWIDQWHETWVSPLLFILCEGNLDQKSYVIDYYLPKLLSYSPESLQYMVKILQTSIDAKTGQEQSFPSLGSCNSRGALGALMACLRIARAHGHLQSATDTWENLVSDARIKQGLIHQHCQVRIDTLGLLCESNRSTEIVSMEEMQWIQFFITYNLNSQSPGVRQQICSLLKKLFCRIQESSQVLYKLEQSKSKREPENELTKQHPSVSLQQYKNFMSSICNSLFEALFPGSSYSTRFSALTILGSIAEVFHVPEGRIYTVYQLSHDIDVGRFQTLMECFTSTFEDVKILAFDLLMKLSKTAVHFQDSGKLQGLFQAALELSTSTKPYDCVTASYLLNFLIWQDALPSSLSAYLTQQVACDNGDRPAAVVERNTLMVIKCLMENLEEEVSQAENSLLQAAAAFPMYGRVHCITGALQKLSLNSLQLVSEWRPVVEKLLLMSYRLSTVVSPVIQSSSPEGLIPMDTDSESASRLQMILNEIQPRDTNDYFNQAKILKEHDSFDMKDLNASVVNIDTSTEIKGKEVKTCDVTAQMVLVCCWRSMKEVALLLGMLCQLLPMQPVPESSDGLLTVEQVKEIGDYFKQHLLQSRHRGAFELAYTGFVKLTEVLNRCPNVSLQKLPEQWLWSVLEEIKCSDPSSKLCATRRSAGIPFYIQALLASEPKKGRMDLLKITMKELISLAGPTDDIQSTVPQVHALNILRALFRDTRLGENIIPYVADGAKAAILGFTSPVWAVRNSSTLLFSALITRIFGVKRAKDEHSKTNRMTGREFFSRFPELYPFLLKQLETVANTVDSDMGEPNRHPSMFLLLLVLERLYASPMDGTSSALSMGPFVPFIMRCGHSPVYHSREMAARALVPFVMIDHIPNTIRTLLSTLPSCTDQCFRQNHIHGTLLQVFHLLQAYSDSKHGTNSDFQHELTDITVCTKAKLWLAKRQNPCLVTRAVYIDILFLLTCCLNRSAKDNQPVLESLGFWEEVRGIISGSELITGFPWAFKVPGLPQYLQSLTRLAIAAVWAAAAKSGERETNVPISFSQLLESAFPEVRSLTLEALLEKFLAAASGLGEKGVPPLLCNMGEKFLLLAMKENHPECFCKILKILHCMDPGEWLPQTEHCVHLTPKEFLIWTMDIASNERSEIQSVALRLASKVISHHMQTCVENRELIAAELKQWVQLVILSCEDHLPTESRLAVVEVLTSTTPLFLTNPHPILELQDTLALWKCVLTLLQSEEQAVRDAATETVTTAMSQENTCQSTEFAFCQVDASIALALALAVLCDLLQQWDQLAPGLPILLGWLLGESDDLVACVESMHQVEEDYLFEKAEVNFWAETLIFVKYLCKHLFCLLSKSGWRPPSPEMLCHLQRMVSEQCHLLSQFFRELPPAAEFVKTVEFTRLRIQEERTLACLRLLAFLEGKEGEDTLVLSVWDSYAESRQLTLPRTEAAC
inactive: alvocidib -0.002 | Tubastatin A -0.165 | [1] 0.008 | defactinib 0.014 | [2] -0.013 | encorafenib 0.022 | [3] 0.031 | alisertib 0.01 | [4] 0.012 | gefitinib 0.001

TPM4 isoform 2 (UniProt P67936)
inactive: alvocidib 0.062 | Tubastatin A 0.03 | [1] -0.027 | defactinib -0.059 | [2] 0.028 | encorafenib -0.004 | [3] -0.077 | alisertib -0.098 | [4] -0.01 | gefitinib -0.004

TNKS (UniProt O95271)
inactive: alvocidib -0.223 | Tubastatin A -0.087 | [1] 0.04 | defactinib -0.013 | [2] -0.031 | encorafenib -0.078 | [3] 0.022 | alisertib -0.002 | [4] -0.072 | gefitinib -0.069

TRMT2A (UniProt Q8IZ69)
inactive: alvocidib -0.014 | Tubastatin A -0.144 | [1] 0.019 | defactinib 0.041 | [2] -0.018 | encorafenib 0.019 | [3] 0.098 | alisertib 0.043 | [4] 0.007 | gefitinib 0.007

UBE3C (UniProt Q15386)
inactive: alvocidib 0 | Tubastatin A -0.084 | [1] 0.023 | defactinib 0.033 | [2] 0.024 | encorafenib 0.076 | [3] -0.145 | alisertib 0.022 | [4] 0 | gefitinib -0.026

TPP2 (UniProt P29144)
inactive: alvocidib 0.018 | Tubastatin A -0.028 | [1] -0.014 | defactinib -0.014 | [2] -0.03 | encorafenib 0 | [3] 0.068 | alisertib -0.02 | [4] 0 | gefitinib 0.008

UBE2D1 (UniProt P51668)
inactive: alvocidib 0.003 | Tubastatin A -0.045 | [1] 0.06 | defactinib 0.028 | [2] -0.027 | encorafenib -0.025 | [3] -0.042 | alisertib 0.028 | [4] -0.036 | gefitinib 0.106

TMEM164 (UniProt Q5U3C3)
Sequence of UniProt Q5U3C3 (Q5U3C3 whole entry, looked up): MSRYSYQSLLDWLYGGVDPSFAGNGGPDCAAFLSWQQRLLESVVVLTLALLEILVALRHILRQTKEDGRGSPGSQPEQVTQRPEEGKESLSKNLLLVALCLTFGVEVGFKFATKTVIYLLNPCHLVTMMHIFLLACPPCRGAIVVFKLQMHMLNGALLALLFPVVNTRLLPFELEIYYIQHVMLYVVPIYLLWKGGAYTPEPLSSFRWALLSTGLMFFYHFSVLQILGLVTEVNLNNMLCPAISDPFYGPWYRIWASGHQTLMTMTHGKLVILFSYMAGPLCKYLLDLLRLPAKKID
inactive: alvocidib -0.393 | Tubastatin A 0.05 | [1] -0.039 | defactinib 0.007 | [2] 0.333 | encorafenib -0.107 | [3] 0.185 | alisertib -0.075 | [4] 0.021 | gefitinib -0.063

TUBA1B (UniProt P68363)
Sequence of UniProt P68363 (P68363 whole entry, looked up): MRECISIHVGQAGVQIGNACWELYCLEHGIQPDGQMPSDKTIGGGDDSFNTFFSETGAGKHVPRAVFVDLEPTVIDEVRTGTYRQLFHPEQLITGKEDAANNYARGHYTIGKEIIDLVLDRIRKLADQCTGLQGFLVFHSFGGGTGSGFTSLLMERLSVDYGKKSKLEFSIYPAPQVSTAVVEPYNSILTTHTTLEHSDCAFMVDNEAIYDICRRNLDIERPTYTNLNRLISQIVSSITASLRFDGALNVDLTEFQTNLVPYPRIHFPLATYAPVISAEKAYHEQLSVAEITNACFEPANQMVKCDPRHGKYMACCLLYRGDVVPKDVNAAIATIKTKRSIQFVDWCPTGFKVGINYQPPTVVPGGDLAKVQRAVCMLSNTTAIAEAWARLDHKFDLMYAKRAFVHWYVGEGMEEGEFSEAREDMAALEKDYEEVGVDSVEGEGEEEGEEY
inactive: alvocidib -0.027 | Tubastatin A -0.056 | [1] 0.019 | defactinib -0.03 | [2] 0.003 | encorafenib -0.004 | [3] 0.085 | alisertib 0.026 | [4] -0.004 | gefitinib 0.013

TPM4 (UniProt P67936)
inactive: alvocidib -0.016 | Tubastatin A 0.074 | [1] -0.021 | defactinib 0.019 | [2] 0.022 | encorafenib 0.028 | [3] -0.028 | alisertib -0.105 | [4] 0.012 | gefitinib 0.033

TRAPPC10 (UniProt P48553)
inactive: alvocidib -0.034 | Tubastatin A -0.074 | [1] 0.01 | defactinib -0.034 | [2] 0.011 | encorafenib 0.009 | [3] -0.047 | alisertib 0.015 | [4] -0.001 | gefitinib -0.029

TPM1 (UniProt H7BYY1)
inactive: alvocidib 0.027 | Tubastatin A 0.092 | [1] 0.007 | defactinib 0 | [2] 0.022 | encorafenib 0.056 | [3] -0.023 | alisertib -0.048 | [4] -0.04 | gefitinib 0.076

UFSP2 (UniProt Q9NUQ7)
Sequence of UniProt Q9NUQ7 (Q9NUQ7 whole entry, looked up): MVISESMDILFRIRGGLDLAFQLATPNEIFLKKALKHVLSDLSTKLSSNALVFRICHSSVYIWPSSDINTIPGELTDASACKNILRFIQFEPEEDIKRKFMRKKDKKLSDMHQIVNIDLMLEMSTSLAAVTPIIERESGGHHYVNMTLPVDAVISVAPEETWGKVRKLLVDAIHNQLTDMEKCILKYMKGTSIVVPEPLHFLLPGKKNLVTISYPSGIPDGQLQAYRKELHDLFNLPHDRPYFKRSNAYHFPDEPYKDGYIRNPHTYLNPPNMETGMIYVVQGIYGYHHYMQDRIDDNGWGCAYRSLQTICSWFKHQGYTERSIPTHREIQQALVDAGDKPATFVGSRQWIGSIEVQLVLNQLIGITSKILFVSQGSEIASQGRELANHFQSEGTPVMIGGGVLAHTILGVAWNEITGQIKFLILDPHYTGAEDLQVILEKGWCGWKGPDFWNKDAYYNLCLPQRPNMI
inactive: alvocidib 0.034 | Tubastatin A 0.024 | [1] -0.045 | defactinib 0.022 | [2] -0.036 | encorafenib 0.031 | [3] 0.055 | alisertib 0.019 | [4] 0.035 | gefitinib -0.031

TPM3 (UniProt P06753)
inactive: alvocidib 0.048 | Tubastatin A 0.049 | [1] -0.015 | defactinib 0.044 | [2] -0.003 | encorafenib -0.048 | [3] -0.02 | alisertib -0.007 | [4] 0 | gefitinib 0.008

TBRG4 (UniProt Q969Z0)
inactive: alvocidib 0.017 | Tubastatin A -0.089 | [1] 0.007 | defactinib 0.071 | [2] -0.018 | encorafenib 0.01 | [3] -0.013 | alisertib 0.037 | [4] -0.008 | gefitinib -0.015

TPX2 (UniProt Q9ULW0)
Sequence of UniProt Q9ULW0 (Q9ULW0 whole entry, looked up): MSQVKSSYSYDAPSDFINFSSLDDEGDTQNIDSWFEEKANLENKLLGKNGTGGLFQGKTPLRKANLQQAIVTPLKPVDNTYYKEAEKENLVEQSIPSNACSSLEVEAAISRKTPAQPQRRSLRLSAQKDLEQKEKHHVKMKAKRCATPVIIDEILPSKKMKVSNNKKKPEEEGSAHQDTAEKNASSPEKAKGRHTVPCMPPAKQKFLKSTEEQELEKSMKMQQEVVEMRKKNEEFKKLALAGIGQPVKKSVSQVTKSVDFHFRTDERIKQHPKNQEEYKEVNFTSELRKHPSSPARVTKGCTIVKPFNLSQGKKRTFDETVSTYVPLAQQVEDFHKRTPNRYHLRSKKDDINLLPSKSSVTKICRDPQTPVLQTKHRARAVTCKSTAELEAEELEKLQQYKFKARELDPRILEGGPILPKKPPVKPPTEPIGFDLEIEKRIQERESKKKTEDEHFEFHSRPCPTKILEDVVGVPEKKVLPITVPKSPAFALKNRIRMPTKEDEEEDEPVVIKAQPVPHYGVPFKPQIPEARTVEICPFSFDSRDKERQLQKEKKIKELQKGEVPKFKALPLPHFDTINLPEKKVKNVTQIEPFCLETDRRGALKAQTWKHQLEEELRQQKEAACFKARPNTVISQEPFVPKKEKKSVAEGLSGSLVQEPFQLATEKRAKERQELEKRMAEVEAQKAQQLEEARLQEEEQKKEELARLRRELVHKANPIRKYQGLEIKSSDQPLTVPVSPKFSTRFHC
active: [3] -0.215
inactive: alvocidib -0.002 | Tubastatin A -0.129 | [1] 0.014 | defactinib 0.01 | [2] 0.045 | encorafenib 0.041 | alisertib 0.043 | [4] -0.027 | gefitinib 0.012
